We go through 11 compounds from PubChem BioAssay.

Active and inactive are the calls of the source. Unless noted, no rule for the calls is given here.

The nature of test [1]: Brca1-Bard1 BiLC signal decrease – luminescence, single concentration, counter-screen for Mdm2/MdmX interaction inhibitor project, confirmation (AID 504668). The conditions noted are these: Brca1/Bard1 bimolecular luciferase complementation counterscreen, at 8 µM, stronger effect = higher value. In general terms: The purpose of a counterscreen is to sort out artefacts and off-target activity.

For test [2], the target named is PEG-3 (UniProt Q6IN02). As to the kind of experiment: inhibition of PEG-3 promoter-driven reporter – cell-based, HeLa, luciferase, CREF/GAPDH counter-screen panel, dose response (AID 624167). To be noted: CREF/GAPDH counter-screens; HeLa PEG-Prom luciferase reporter, overnight, run 1, dose range 1, at 100 µM (top of the series) unless noted.
Sequence of PEG-3 (Q6IN02 whole entry, looked up): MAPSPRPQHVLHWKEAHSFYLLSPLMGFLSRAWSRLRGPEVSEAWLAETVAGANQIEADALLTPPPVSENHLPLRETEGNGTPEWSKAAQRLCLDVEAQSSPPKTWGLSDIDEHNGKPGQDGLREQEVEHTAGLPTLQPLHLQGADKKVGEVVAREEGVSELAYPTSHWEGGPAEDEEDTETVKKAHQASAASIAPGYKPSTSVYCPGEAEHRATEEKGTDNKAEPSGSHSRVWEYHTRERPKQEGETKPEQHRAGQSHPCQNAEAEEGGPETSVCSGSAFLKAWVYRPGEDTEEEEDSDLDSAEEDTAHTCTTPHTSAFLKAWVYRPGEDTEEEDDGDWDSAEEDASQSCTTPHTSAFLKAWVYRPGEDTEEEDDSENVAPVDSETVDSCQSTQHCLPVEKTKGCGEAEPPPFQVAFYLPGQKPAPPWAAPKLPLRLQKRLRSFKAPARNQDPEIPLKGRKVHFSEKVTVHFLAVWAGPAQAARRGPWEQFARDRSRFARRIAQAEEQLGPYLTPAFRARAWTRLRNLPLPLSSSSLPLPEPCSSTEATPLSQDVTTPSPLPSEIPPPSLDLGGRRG
The target in test [3] is PEG-3 (UniProt Q6IN02). The test is described as above. To be noted: CREF/GAPDH counter-screens; HeLa PEG-Prom luciferase reporter, overnight, run 2, dose range 1, at 100 µM (top of the series) unless noted.
The subject of test [4] is Rat fibroblasts (CREF). The description is as above. To be noted: CREF/GAPDH counter-screens; run 1, dose range 1, at 100 µM (top of the series).
Test [5] deals with Rat fibroblasts (CREF). The description is as above. The conditions noted are these: CREF/GAPDH counter-screens; run 2, dose range 1, at 100 µM (top of the series).
Test [6] deals with Tumor necrosis factor receptor superfamily member 10B (Homo sapiens) (UniProt O14763). In words: viability loss of caspase-8 NB7 cells with TRAIL – with/without TRAIL, luminescence panel, confirmation (AID 651596; in the data active = activity above about 50%). To be noted: NB7 neuroblastoma + caspase-8, TRAIL sensitization, NB7 Caspase-8, with TRAIL, mean of runs, at 10 µM, stronger effect = higher value.
Sequence of Tumor necrosis factor receptor superfamily member 10B (Homo sapiens) (O14763 whole entry, looked up): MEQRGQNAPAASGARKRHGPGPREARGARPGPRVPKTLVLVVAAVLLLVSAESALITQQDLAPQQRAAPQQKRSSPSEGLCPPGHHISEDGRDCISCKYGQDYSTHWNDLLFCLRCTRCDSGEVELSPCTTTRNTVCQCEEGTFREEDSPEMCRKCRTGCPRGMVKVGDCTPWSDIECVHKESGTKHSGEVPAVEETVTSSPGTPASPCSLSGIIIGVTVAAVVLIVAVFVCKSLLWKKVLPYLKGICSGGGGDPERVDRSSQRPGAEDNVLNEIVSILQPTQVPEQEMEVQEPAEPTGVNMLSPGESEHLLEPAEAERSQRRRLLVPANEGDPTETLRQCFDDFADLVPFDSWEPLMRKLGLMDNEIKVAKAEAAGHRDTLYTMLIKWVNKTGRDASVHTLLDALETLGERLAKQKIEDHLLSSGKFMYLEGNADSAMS
Assay in test [7]: as above
To be noted: NB7 neuroblastoma + caspase-8, without TRAIL, NB7 Caspase-8, without TRAIL, mean of runs, at 10 µM.

A short description of test [8]: NFkB reporter suppression in cystic fibrosis bronchial cells – cell-based, uHTS hits, panel, cytotoxicity readout, dose response (AID 624344). To be noted: CF bronchial epithelial cells, PAF-induced NFkB reporter inhibition, with PAF, run 1; at 79 µM (top of the series) unless noted.
Assay in test [9]: as above
The conditions noted are these: CF bronchial epithelial cells, PAF-induced NFkB reporter inhibition, with PAF, run 2; at 79 µM (top of the series) unless noted.

With `COc1ccc(C(NC(C)=O)c2ccc3cccnc3c2O)c(OC)c1` (centres undefined), the inhibition – broadly, the change of the read-out against control, counted positive when it falls – in test [1] is 31.2% (active); with PEG-3 [2] it was 64.7%; with PEG-3 [3], 59.9%; in the test on Rat fibroblasts (CREF) [4], -4.86%; in the test with Rat fibroblasts (CREF) [5], 50.2%.
On to `Cc1ccc(-c2nnc(SCC(=O)Nc3ccccc3F)o2)cc1`, for which the inhibition in test [1] was 32.6% (active); with PEG-3 [2], 98.6%; with PEG-3 [3], 94.7%; in the test with Rat fibroblasts (CREF) [4] it was 97.2%; in the test with Rat fibroblasts (CREF) [5] it was 97.2%. Besides, the activity in [6] came out at 83%; in test [7], 83.2%.
`COc1ccc(-c2nsc3c(N4CCCCC4C)ncnc23)cc1` (centres undefined): the inhibition in test [1] was 24.8% (active); in the test with PEG-3 [2] it was 89.7%; with PEG-3 [3], 93.5%. Further, the activity in [6] came out at 86.8%; in test [7], 87.7%.
`CC(C)(C)c1ccc(C(=O)O/N=C(\N)c2ccccn2)cc1`: the inhibition in [1] was 28% (active); in the test with PEG-3 [2], 102%; with PEG-3 [3], 99%; in the test with Rat fibroblasts (CREF) [4], 101%; in the test on Rat fibroblasts (CREF) [5], 99.9%. For the same compound, the activity in test [6] and in [7] was 99.8% throughout.
On to `O=C(O)c1cccc(COc2ccc3c(c2)CCC3)c1`, for which the inhibition was 24.1% (active) in [1]; 98.5% in the test with PEG-3 [2]; 99.1% with PEG-3 [3]; 91.1% in the test with Rat fibroblasts (CREF) [4]; 89.3% with Rat fibroblasts (CREF) [5].
On to `Nc1ncnc(NCc2ccc(F)cc2)c1[N+](=O)[O-]`, for which the inhibition is 27% (active) in test [1], 99% in [8] and 98.9% in test [9].
`Cc1ccc2nc(-c3ccccc3)cn2c1`: the inhibition in test [1] was 32.2% (active); with PEG-3 [2], 97.5%; with PEG-3 [3] it was 99%; with Rat fibroblasts (CREF) [4], 100%; in the test with Rat fibroblasts (CREF) [5], 99.1%. In addition, the activity was 94% in test [6] and 93.9% in test [7].
As for `Cc1cc(C(=O)COC(=O)c2ccccc2O)c(C)n1CC1CCCO1` (centres undefined), the inhibition was 35.8% (active) in test [1]; 99.1% with PEG-3 [2]; 101% with PEG-3 [3]; 99.6% with Rat fibroblasts (CREF) [4]; 99.2% in the test with Rat fibroblasts (CREF) [5]. Besides, the activity in [6] was determined as 91.2%; in [7] it was 88.9%.
With `O=C(Nc1cccc2[nH]ncc12)c1ccc(F)cc1`, the values for the inhibition in test [1], in test [8] and in test [9] were 25% (active), 102% and 95.5%, respectively.
For `O=C(Nc1nc2ccc(F)cc2s1)C1CCN(S(=O)(=O)c2cc([N+](=O)[O-])ccc2Cl)CC1`, in that order: 25.5% (active), 105% and 112%.
In the case of `Cc1nc2cc(-c3ccccc3)sc2c(=O)n1N`, the inhibition in test [1] was 30% (active); in the test with PEG-3 [2], 102%; with PEG-3 [3] it was 97.8%; in the test on Rat fibroblasts (CREF) [4], 93.7%; in the test on Rat fibroblasts (CREF) [5] it was 92%. Moreover, the activity was determined as 73.1% in [6] and 73.6% in [7].
